# KB-3-1 tox – kills parental KB-3-1 adenocarcinoma cells. KB-3-1 viability, CellTiter-Glo ATP luminescence, 72 h. Potency, µM (top dose mostly 46.1 µM), hits mostly cytotoxic. 400,000 compounds, 1.4% hits; further: on the % scale 0 is the no-effect control and ±100 the full control effect; nearly all actives have a fitted effect of over 60% in size
#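 Using CellTiter-Glo luminescence, growth of non-resistant KB-3-1 adenocarcinoma cells is assessed 72 h after pin-tool compound addition at 37 °C. Normalized responses across the concentration series yield fitted curves.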
# KB-V1 MDR tox – KB-V1 MDR subline cytotoxicity | 400,000 compounds, 3.4% hits | Potency, µM (highest dose often 46.1 µM), most hits filed as cytotoxic | KB-V1 MDR cells viability, CellTiter-Glo, 72 h | AID 1347076; further: on the % scale 0 is the no-effect control and ±100 the full control effect; nearly all actives have a fitted effect of over 60% in size
#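 Cytotoxicity via CellTiter-Glo luminescence after 72 h compound exposure at 37 degrees C. Cells: drug-selected KB-V1 line, DMEM phenol-red free plus 10% FBS. Compounds tested at multiple concentrations; normalized data fitted to concentration-effect curves.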
# ELG1 DNA repair – inhibitors of ELG1-dependent DNA repair in HEK293T cells; 330,000 compounds, 2.3% hits; AID 504467; Potency, µM (series often up to 46.1 µM), without a hit: top-dose activity change, negative = inhibition, most hits filed as inhibitors; HEK293T ELG1-luciferase reporter, luminescence, 16 h; DNA damage induced by 5-fluorouridine; further: on the % scale 0 is the no-effect control and ±100 the full control effect; nearly all actives have a fitted effect of over 55% in size
#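 Overnight (16 hr) co-exposure of 2,000 cells/well to 5-fluorouridine and compound at 37 °C preceded detection. Luciferase was quantified via ONE-Glo luminescence; loss of signal denotes inhibition.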
# MCF10A rerep – induces DNA re-replication in MCF 10a normal breast cells. MCF 10A DNA re-replication, Hoechst nuclear intensity, 48 h. Potency, µM (top dose mostly 46.1 µM), without a hit: at the top dose activity, positive = re-replication, most hits filed as activators. 350,000 compounds, 2.9% hits. AID 624296; further: % of control where 0% means no effect; nearly all actives have a fitted effect of over 50% in size
# SW480 rerep – inducers of DNA re-replication in SW480 colon cancer cells. SW480 DNA re-replication, Hoechst DNA content imaging, 48 h. Potency, µM (series often up to 46.1 µM), for inactives: at the top dose re-replication activation, actives largely listed as activators. 340,000 compounds, 1.8% hits. AID 624297; further: % of control where 0% means no effect; nearly all actives have a fitted effect of over 55% in size
#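 SW480 cells exposed to compounds for 48 hr at 37 C, 5% CO2, then Hoechst-stained 40 min. Nuclear DNA content imaged by fluorescence scanning (405 nm excitation, 500-530 nm emission); re-replication scored as increased high-intensity nuclei.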
# * hit, by the source's call; i = inactive; ? = inconclusive; nt = no result shown. This is a sample that favours compounds with a hit; in the whole collection about 8.1% have one here. The call rests on the fitted dose curve; in most records, active means well fitted curve in the direction sought with a large enough effect; inconclusive means small, poorly fitted or top-dose-only effect, or another doubt; inactive means no such curve, though single readings can be large; an effect the other way counts as inactive or inconclusive. Potency means the concentration at half of the fitted maximal effect.
SMILES,KB-3-1 tox,KB-V1 MDR tox,ELG1 DNA repair,MCF10A rerep,SW480 rerep
CC[C@]12c3[nH]c4ccc(Cl)cc4c3CCN1C(=O)[C@@H](CC(=O)NCc1cccc(C(F)(F)F)c1)C[C@@H]2C(=O)N1CCN(C(=O)c2ccco2)CC1,i,i,13µM*,?,0.3%
Cc1sc(NC(=O)Cn2cnnn2)nc1-c1ccc(Cl)cc1,i,i,-15.5%,-1.5%,4.9%
N#Cc1ccccc1OCC(=O)OCC(=O)NC1CCCCCC1,i,i,11.2%,-2.1%,0.0%
FC(F)Oc1ccc(NC(=S)NNc2ccnc3cc(Cl)ccc23)cc1,16.4µM*,?,1.9%,?,11.6µM*
Cc1ccc(C(=O)N/C(=C\c2ccc(-c3cccc([N+](=O)[O-])c3)o2)C(=O)NCCCN(C)C)cc1,?,i,-0.6%,1.4%,0.2%
CC(NC(=O)COc1ccccc1-c1ccccc1)c1ccccc1 (stereo not drawn),i,i,-2.6%,4.61µM*,10.0%
O=c1c2ccccc2nc2n1-c1ccccc1CCC2,i,?,8.4%,22.3%,2.2%
COc1ccc(NC(=O)COC(=O)c2ccc3ccccc3n2)c(OC)c1,i,i,21.3%,-2.2%,-4.0%
COc1ccc(CNc2nc3c(c(=O)n(Cc4ccc(Br)cc4)c(=O)n3C)n2C)cc1,?,9.2µM*,?,?,17.4%
OCC1(Cc2ccc(Cl)cc2)CCN(CCCc2ccccc2)CC1,i,i,4.8%,?,18.4µM*
O=C(Nc1nccs1)c1ccc(S(=O)(=O)NCc2cccs2)cc1,i,18.4µM*,18.4µM*,?,27.7%
CN=C1S/C(=C\c2ccc(N3CCOCC3)c(F)c2)C(=O)N1C,?,16.4µM*,-7.9%,19.3%,?
COc1cc(C2C(C#N)=C(N)Oc3cc(N)ccc32)cc(OC)c1OC (stereo not drawn),?,?,?,1.16µM*,1.16µM*
COc1ccc(Cl)cc1NC(=O)CN(C)C(=O)c1n[nH]c2ccccc12,i,i,8.2µM*,3.6%,-162.8%
Cn1nc([N+](=O)[O-])nc1Oc1ccccc1,i,?,5.8%,-16.2%,-3.0%
COCCn1c(SCC(=O)N2CCC(C)CC2)nc2c(c1=O)SCC2,i,i,-4.0%,2.0%,0.1%
COCCN(CC1CCCN(C2Cc3ccccc3C2)C1)C(=O)c1ccc(C(C)=O)cc1 (stereo not drawn),i,i,21.1%,?,0.316µM*
O=C(CSc1nnc(-c2ccc(Cl)cc2)n1-c1ccccc1)N/N=C/c1ccccc1C(=O)O,i,i,6.3%,17.8%,?
Cc1occc1-c1nnc(SCC(=O)NC2CCCCC2C)o1 (stereo not drawn),i,?,?,-0.3%,2.1%
CC1CCc2nc(/C(C#N)=C/c3ccncc3)sc2C1 (stereo not drawn),i,?,?,?,7.31µM*
CCOC(=O)c1ccc(NC(=O)N2CCN(CCc3ccccc3)CC2)cc1,i,i,0.1%,-4.8%,-9.7%
CC(C)(C)OC(=O)N(Cc1ccccc1)Cc1ccccc1OCc1cccc(NC(=O)C2CC2)c1,i,?,nt,14.6µM*,?
COc1ccc(C(=O)Nc2cccc(NC(=O)c3cccs3)c2)cc1OC,i,i,14.6µM*,?,2.1%
CCSc1nc(-c2ccccc2)nc(C(Cl)Cl)n1,5.17µM*,i,18.4µM*,11.6µM*,23.3%
Cc1ccc(CSCCNC(=O)CN(c2cccc(C)c2C)S(=O)(=O)c2ccccc2)cc1,i,?,nt,nt,nt
O=S(=O)(NCCc1ccncc1)c1ccc(F)cc1,i,i,-5.0%,-8.5%,-5.6%
CCCCN(CCCC)C(=O)/C=C/c1cccc([N+](=O)[O-])c1,i,i,-24.1%,-11.5%,1.6%
CCOC(=O)C1CCCN(C(=O)c2cc(COc3ccc(C)nc3)on2)C1 (stereo not drawn),i,16.4µM*,?,-1.1%,?
CC(C)(C)N(Cc1ccccc1)C(=O)COC(=O)Cn1[nH]c(=O)c2ccccc2c1=O,i,i,nt,nt,nt
COc1cc(C#Cc2c(-c3cncn3C)n(C)c3ccc(-c4cc(OC)c(OC)c(OC)c4)cc23)cc(OC)c1,11.6µM*,?,5.17µM*,-0.4%,?

# Source: PubChem
